# Reference: PubChem BioAssay (Tox21)
# Several values for one entry are separate records, joined by “and”; a condition that tells them apart may be missing. Identical values can stand only once. Results filed as inconclusive are left out. Where a call stands in place of a potency, no number is given. Some compounds were tested as several samples or in several runs, with calls that do not always agree. Activity calls are given as the source filed them. Unless noted, calls follow the shape of the dose curve; as a rule, active = well fitted curve in the direction sought with a large enough effect in the repeat runs; inconclusive = weak or mixed curves; inactive = no such curve, though single readings can be large; an effect the other way counts as inactive or inconclusive.
# Key:
# [1] = qHTS assay to identify small molecule agonists of the RXR signaling pathway - cell viability counter screen (AID 1159529); also: nearly all actives have a fitted effect of over 50% in size; also: potency is read from the fitted curve at half-maximal effect
# Summary of the method: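 Tox21 10K compounds were tested for cytotoxicity against GeneBLAzer RXR-alpha HEK 293T cells grown in 2% charcoal-stripped FBS. Exposure lasted 16 hr at 37 C, 5% CO2; viability read by CellTiter-Glo luminescence.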
# [2] = qHTS assay to identify small molecule antagonists of the retinoid acid receptor (RAR) signaling pathway - cell viability counter screen (AID 1159551); also: nearly all actives have a fitted effect of over 35% in size
# Summary of the method: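 Luminescent ATP quantitation (CellTiter-Glo) gave cell viability in C3RL4 cells exposed to test chemicals for 6 h at 37 C alongside 1 uM final retinol.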
# [3] = qHTS assay to identify small molecule antagonists of the retinoic acid receptor (RAR) signaling pathway (AID 1159552; also: nearly all actives have a fitted effect of over 50% in size; also: potency is read from the fitted curve at half-maximal effect)
# Summary of the method: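 Overnight-plated C3RL4 reporter cells get compound, then retinol to 1 uM final; plates sit 6 hr at 37 C, 5% CO2. A luciferase reagent is added and light output recorded after 30 min at room temperature.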
# [4] = qHTS assay to identify small molecule agonists of the retinoic acid receptor (RAR) signaling pathway (AID 1159553); conditions: C3RL4 RARE luciferase reporter, agonist, 6 h; activation: at 73.3 µM (top of the series) unless noted; also: potency is read from the fitted curve at half-maximal effect
# Summary of the method: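 Luminescence from a RARE-driven luciferase reporter in C3RL4 cells served as the read-out, measured after 30 min with detection reagent at room temperature. Compounds in DMSO were applied for 6 hr at 37 C following overnight seeding.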
# [5] = qHTS assay to identify small molecule antagonists of the estrogen related receptor (ERR) signaling pathway from Tox21 library - cell viability counter screen (AID 1224834); also: nearly all actives have a fitted effect of over 30% in size; also: potency is read from the fitted curve at half-maximal effect
# Summary of the method: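 Fluorescence from CellTiter-Fluor gives the viability read-out, taken 30 min after reagent addition. Before that, ERR cells seeded 6 h earlier were incubated with compounds for 17.5 h at 37 C.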
# [6] = qHTS assay to identify small molecule antagonists of the estrogen related receptor (ERR) signaling pathway (AID 1224819;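 also: luminescence from an ERR-driven luciferase reporter measured with One-Glo reagent; nearly all actives have a fitted effect of over 50% in size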)
# Summary of the method: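 Seed ERR cells 2,000/well; rest 6 h at 37 C/5% CO2; pin compounds in DMSO; incubate 18 h at 37 C; add One-Glo; wait 30 min at room temperature; measure luminescence.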
# [7] = qHTS assay to identify small molecule agonists of the estrogen related receptor (ERR) signaling pathway (AID 1224820)
# Summary of the method: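 ERR reporter cells (NTP line) plated 2,000/well, incubated 6 h at 37 C/5% CO2, then pinned with compounds in DMSO and held 18 h at 37 C. One-Glo added; luminescence read after 30 min at room temperature.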
# [8] = tested on: estrogen-related receptor alpha (ERRalpha) with PGC-1alpha coactivator, human; assay: qHTS assay to identify small molecule antagonists of the estrogen related receptor signaling pathway with the pleiotropic PPARgamma coactivator (PGC) (AID 1224821; calls by dose curve;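 also: lower luminescence signal means antagonism of PGC/ERR signalling; nearly all actives have a fitted effect of over 50% in size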)
# Summary of the method: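 Cells engineered for PGC/ERR signalling (line from NTP) were plated 6 h at 37 C/5% CO2, then exposed to DMSO-dissolved compound for 18 h at 37 C. Luciferase activity was read by One-Glo luminescence after 30 min at room temperature.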
# [9] = qHTS assay to identify small molecule antagonists of the estrogen related receptor signaling pathway with the pleiotropic PPARgamma coactivator (PGC) cell viability counter screen (AID 1224822)
# Summary of the method: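 Cells: PGC/ERR, 2,000/well, 1536-well format. Pre-incubation 6 h, 37 C/5% CO2. Compound exposure 17.5 h, 37 C. Detection: CellTiter-Fluor, 30 min, fluorescence.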
# [10] = qHTS assay to identify small molecule agonists of the estrogen related receptor signaling pathway with the pleiotropic PPARgamma coactivator (PGC) (AID 1224823)
# Summary of the method: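 PGC/ERR reporter cells were seeded, rested 6 h at 37 C/5% CO2, then exposed to compounds in DMSO by pin transfer for 18 h at 37 C. Luciferase activity was read as luminescence after One-Glo reagent and 30 min at room temperature.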
smiles,measurement,setting,value
COC(=O)CC(=O)OC,Potency,[1],inactive
same,Potency,[2],inactive
same,Potency,[3],inactive
same,Potency,[4],inactive
same,Potency,[5],inactive
C[C@]12C=CC(=O)C=C1CC[C@H]1[C@@H]3C[C@@H](O)[C@](O)(C(=O)CO)[C@@]3(C)C[C@H](O)[C@@]12F,Potency,[1],inactive
same,Potency,[2],inactive
same,outcome,[6],inactive
same,outcome,[7],inactive
same,outcome,[8],inactive
same,outcome,[9],inactive
same,outcome,[10],inactive
same,Potency,[5],inactive
NCCOCCO,Potency,[1],inactive
same,Potency,[2],inactive
same,Potency,[5],inactive
Cc1ccc(/C(=C\CN2CCCC2)c2ccccn2)cc1,Potency,[1],inactive
same,Potency,[2],inactive
same,outcome,[9],inactive
same,Potency,[5],inactive
c1ccc2cc3ccccc3cc2c1,Potency,[1],inactive
same,Potency,[2],inactive
same,Potency,[5],inactive
CCO[Si](CCCNC(N)=O)(OCC)OCC,Potency,[1],inactive
same,Potency,[2],inactive
same,Potency,[4],inactive
same,Potency,[5],inactive
O=C(O)CCCCCCCCCCCC(=O)O,Potency,[1],inactive
same,Potency,[2],inactive
same,Potency,[5],inactive
NCCN,Potency,[1],inactive
same,Potency,[2],inactive
same,Potency,[5],inactive
CC1(C)O[C@@H]2C[C@H]3[C@@H]4C[C@H](F)C5=CC(=O)C=C[C@]5(C)[C@@]4(F)[C@@H](O)C[C@]3(C)[C@]2(C(=O)CO)O1,Potency,[1],inactive
same,Potency,[2],inactive
same,Potency,[4],inactive
same,Potency,[5],inactive
O=C1CCc2ccccc2O1,Potency,[1],inactive
same,Potency,[2],inactive
same,Potency,[5],inactive
[Na+],Potency,[1],inactive
same,Potency,[2],inactive
same,Potency,[5],inactive
Nc1cc([N+](=O)[O-])ccc1C(=O)O,Potency,[1],inactive
same,Potency,[2],inactive
same,Potency,[4],inactive
same,Potency,[5],inactive
CC(=O)O[C@]1(C(C)=O)CC[C@H]2[C@@H]3C=C(C)C4=CC(=O)CC[C@]4(C)[C@H]3CC[C@@]21C,Potency,[1],inactive
same,Potency,[2],inactive
same,Potency,[5],54.5 µM (active)
Nc1ccc(O)c(N)c1,Potency,[1],inactive
same,Potency,[3],inactive
same,Potency,[4],inactive
O=C(CCCN1CCC(O)(c2ccc(Cl)cc2)CC1)c1ccc(F)cc1,Potency,[1],27.5 µM (active) and inactive
same,Potency,[2],inactive
same,outcome,[9],inactive
same,Potency,[5],61.1 µM (active) and inactive
CCCCCCOCCOCCO,Potency,[1],inactive
same,Potency,[2],inactive
same,Potency,[4],inactive
same,Potency,[5],inactive
NC[C@H](O)c1ccc(O)c(O)c1,Potency,[1],inactive
same,Potency,[2],inactive
same,outcome,[9],inactive
same,Potency,[5],inactive
CC1(C)NC(=O)N(c2ccc([N+](=O)[O-])c(C(F)(F)F)c2)C1=O,Potency,[1],inactive
same,Potency,[3],inactive
same,Potency,[4],inactive
same,outcome,[7],inactive
same,outcome,[8],inactive
same,outcome,[9],inactive
same,outcome,[10],inactive
same,Potency,[5],inactive
CCCN1C=CN(C)C1,Potency,[1],inactive
same,Potency,[2],inactive
same,Potency,[5],inactive
C=C[C@H]1CN2CC[C@H]1C[C@@H]2[C@@H](O)c1ccnc2ccc(OC)cc12,Potency,[1],inactive
same,Potency,[2],inactive
same,Potency,[5],inactive
CCCCCCC(C)O (configuration not stated),Potency,[1],inactive
same,Potency,[2],inactive
same,Potency,[5],inactive
O=C(O)COCCN1CCN(C(c2ccccc2)c2ccc(Cl)cc2)CC1 (configuration not stated),Potency,[1],inactive
same,Potency,[2],inactive
same,outcome,[9],inactive
same,Potency,[5],inactive
C=C[C@@]1(C)CC(=O)[C@]2(O)[C@@]3(C)[C@@H](O)CCC(C)(C)[C@@H]3[C@H](O)[C@H](OC(C)=O)[C@@]2(C)O1,Potency,[1],11 µM (active) and 7.56 µM (active)
same,Potency,[3],inactive
same,Potency,[4],inactive
C=C[C@H]1CN2CC[C@H]1C[C@H]2[C@H](O)c1ccnc2ccc(OC)cc12,Potency,[1],inactive
same,Potency,[2],inactive
same,Potency,[5],inactive
CCCCCCCCCCC(CO)CCCCCCCC (configuration not stated),Potency,[1],inactive
same,Potency,[2],inactive
same,Potency,[5],inactive
COC(=O)c1ccc(C)cc1,Potency,[1],inactive
same,Potency,[2],inactive
same,Potency,[5],inactive
C[C@]12CC[C@@H]3c4ccc(O)cc4CC[C@H]3[C@@H]1CC[C@H]2O,Potency,[1],inactive
same,Potency,[3],inactive and 27.3 µM (active)
same,Potency,[4],inactive
C=C[Si](OCCOC)(OCCOC)OCCOC,Potency,[1],inactive
same,Potency,[2],inactive
same,Potency,[4],inactive
same,Potency,[5],inactive
CC1(C)C(C=C(Cl)Cl)C1C(=O)OCc1cccc(Oc2ccccc2)c1 (configuration not stated),Potency,[1],inactive
same,Potency,[2],inactive
same,Potency,[5],inactive
CC(=O)O[C@]1(C(C)=O)CC[C@H]2[C@@H]3C=C(Cl)C4=CC(=O)CC[C@]4(C)[C@H]3CC[C@@]21C,Potency,[1],inactive
same,Potency,[2],inactive
same,Potency,[4],inactive
same,Potency,[5],61 µM (active)
C[N+](C)(C)CCO,Potency,[1],inactive
same,Potency,[2],inactive
same,outcome,[9],inactive
same,Potency,[5],inactive
CC(C)(Oc1ccc(Cl)cc1)C(=O)O,Potency,[1],inactive
same,Potency,[2],inactive
same,Potency,[5],inactive
COc1ccc(-c2coc3cc(O)cc(O)c3c2=O)cc1,Potency,[1],inactive
same,Potency,[3],inactive
same,Potency,[4],0.686 µM (active)
CCCCCC=O,Potency,[1],inactive
same,Potency,[2],inactive
same,Potency,[5],inactive
CCC(=O)O[C@H]1[C@H](O[C@@H]2[C@@H](C)[C@H](O[C@H]3C[C@@](C)(OC)[C@@H](O)[C@H](C)O3)[C@@H](C)C(=O)O[C@H](CC)[C@@](C)(O)[C@H](O)[C@@H](C)C(=O)[C@H](C)C[C@@]2(C)O)O[C@H](C)C[C@@H]1N(C)C,Potency,[1],inactive
same,Potency,[2],inactive
same,Potency,[5],inactive
O=C1OC2(c3ccccc31)c1cc(I)c(O)c(I)c1Oc1c2cc(I)c(O)c1I,Potency,[1],inactive
same,Potency,[3],34.8 µM (active) and inactive
same,Potency,[4],inactive
same,Potency,[5],15.5 µM (active) [middle of 4 runs]
CCC/C=C/C=O,Potency,[1],inactive
same,Potency,[2],inactive
same,Potency,[5],inactive
CC(C)[C@@H]1CC[C@@H](C)CC1=O,Potency,[1],inactive
same,Potency,[2],inactive
same,Potency,[5],inactive
CCCCCCCCCCCCCO,Potency,[1],inactive
same,Potency,[3],inactive
same,Potency,[4],inactive
same,Potency,[5],inactive
c1ccc2ncccc2c1,Potency,[1],inactive
same,Potency,[2],inactive
same,Potency,[5],inactive
CNC[C@H](O)c1ccc(O)c(O)c1,outcome,[6],inactive
same,outcome,[7],inactive
same,outcome,[8],inactive
same,outcome,[10],inactive
CN(C)CCCN1c2ccccc2Sc2ccc(Cl)cc21,outcome,[7],inactive
same,outcome,[8],inactive
same,outcome,[10],inactive
